For assay [1], the target named is Glutathione peroxidase 1 (Homo sapiens) (UniProt P07203). The assay can be described thus: Primary qHTS Assay for Inhibitors of Recombinant Selenoprotein Glutathione Peroxidase 1 (GPX1) (AID 1845191). Also: nearly all actives have a fitted effect of over 65% in size. As to activity, negative = inhibition: % is scaled to controls: 0 for no effect and ±100 for the full control effect. An outline of the steps: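 NADPH consumption tracked by fluorescence at 340/450 nm between t=0 and t=15 min, room temperature. Final mix: 10 nM GPX1, 100 nM glutathione reductase, 1 mM GSH, 0.5 mM NADPH, 0.5 mM cumene hydroperoxide, 0.01% BSA; 30 min compound–enzyme preincubation.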
Sequence of Glutathione peroxidase 1 (Homo sapiens) (P07203 whole entry, looked up): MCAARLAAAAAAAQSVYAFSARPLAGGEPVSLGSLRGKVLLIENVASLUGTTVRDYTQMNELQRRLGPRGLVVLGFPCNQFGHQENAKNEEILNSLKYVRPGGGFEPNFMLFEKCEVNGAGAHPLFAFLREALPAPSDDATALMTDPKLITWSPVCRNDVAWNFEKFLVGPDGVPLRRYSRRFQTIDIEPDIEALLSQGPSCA
A general note: In qHTS, concentration-response curves come from the screen itself.

In assay [2] the target is Phospholipid hydroperoxide glutathione peroxidase GPX4 (Homo sapiens) (UniProt P36969). The assay is described as follows: Primary qHTS Assay for Inhibitors of Recombinant Selenoprotein Glutathione Peroxidase 4 (GPX4) (AID 1845192). Also: nearly all actives have a fitted effect of over 65% in size. As to activity change, negative = inhibition: series mostly up to about 50 µM; % is scaled to controls: 0 for no effect and ±100 for the full control effect. An outline of the steps: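 NADPH consumption followed by fluorescence at 340/450 nm, t=0 and after 15 min at room temperature. Reaction started with cumene hydroperoxide (0.5 mM final) after 30 min compound–GPX4 preincubation; final 200 nM GPX4, 100 nM GR, 1 mM GSH, 0.5 mM NADPH.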
Sequence of Phospholipid hydroperoxide glutathione peroxidase GPX4 (Homo sapiens) (P36969 whole entry, looked up): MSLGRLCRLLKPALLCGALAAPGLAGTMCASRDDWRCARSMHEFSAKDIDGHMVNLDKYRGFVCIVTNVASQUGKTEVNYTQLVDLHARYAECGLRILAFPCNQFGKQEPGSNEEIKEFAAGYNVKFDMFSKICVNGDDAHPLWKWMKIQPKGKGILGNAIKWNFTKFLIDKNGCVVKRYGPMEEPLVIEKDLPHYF

Assay [3] concerns the target Luciferin 4-monooxygenase (Photinus pyralis) (UniProt P08659). The assay is described as follows: Primary firefly luciferase (FLuc) qHTS assay for identification of artifact compounds. (AID 1845220). Also: nearly all actives have a fitted effect of over 60% in size.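 As to activity change, negative = inhibition: series mostly up to about 54 µM; plate controls were DMSO vehicle for no effect and no enzyme for full effect.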 An outline of the steps:
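Compounds sat 15 min at room temperature with 10 uM luciferin and 10 uM ATP (pH 7.6 Tris acetate). Firefly luciferase (10 nM final) was then added, and luminescence was read 5 min later. Data normalized to no-enzyme and DMSO controls were Hill-fitted.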

Assay [4] in a line: Primary fluorescence-based thiol-reactive (MSTI) qHTS assay for identification of artifact compounds. (AID 1845221). Also: nearly all actives have a fitted effect of over 65% in size. Also: potency is read from the fitted curve at half-maximal effect.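 As to activity change, negative = thiol reactive: series mostly up to about 54 µM; thiol-reactive compounds lower the probe fluorescence signal.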 An outline of the steps: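 Reactivity toward the thiol probe MSTI (4 uM) is scored by fluorescence at Ex/Em 525/598 nm after 1 h at room temperature. Acetyl-MSTI and MSTI define the activity scale.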
In assay [5] the test system is Nanoluciferase (engineered Oplophorus gracilirostris luciferase). The assay is described as follows: Primary Nanoluciferase (NLuc) qHTS assay for identification of artifact compounds. (AID 1845222).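 Also: series mostly up to about 54 µM; 0% = DMSO and -100% = no enzyme.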 The gist of the method:
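Luminescence from secreted NLuc (filtered, 1:55-diluted S16 cell medium) read 5 min after Nano-Glo substrate; compounds preincubated 15 min, RT. Hill fits of inhibition normalized to DMSO and no-enzyme.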

Assay [6] is described as follows: Primary redox qHTS assay for identification of artifact compounds. (AID 1845223).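 Also: 0% = DMSO and 100% = reference compound.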 The gist of the method:
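Redox-cycling detection via DTT (250 uM final) oxidation coupled to Amplex Red (25 uM)/HRP (250 mU/mL) in HBSS. 15 min preincubation plus 30 min after DTT, room temperature. Ex/Em 525/598 nm; 4-parameter Hill fit against DMSO and 10 uM DA3003.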

We go through 20 compounds from PubChem BioAssay (NCATS).

Values without a mark were called inactive. Records with an inconclusive call do not appear. The source made the active and inactive calls. Calls follow the shape of the dose curve; as a rule, active = well fitted curve in the direction sought with a large enough effect; inconclusive = small, poorly fitted or top-dose-only effect, or another doubt; inactive = no such curve, though single readings can be large; an effect the other way counts as inactive or inconclusive. Where a SMILES comes first, the peptide text is derived from it.

Regarding `O=C1C(Cl)=C(N2CCOCC2)C(=O)N1c1ccc(Cl)c(Cl)c1`, the Potency result in assay [1], in assay [2], in assay [3], in assay [4], in assay [5] and in assay [6] was “inactive” in each case.
Turning to `C=C1[C@H](OC(C)=O)[C@H]2[C@@H](OC(=O)c3ccccc3)[C@@H](C)C[C@]2(O)[C@@H](OC(C)=O)[C@H](C)/C=C/C(C)(C)C(=O)[C@H](OC(C)=O)[C@H]1OC(C)=O`, the Potency result in assay [1], in assay [2], in assay [3], in assay [4], in assay [5] and in assay [6] was “inactive” each time.
Turning to `C=C1CC[C@@H]2[C@](C)(CO)[C@H](O[C@@H]3O[C@H](CO)[C@@H](O)[C@H](O)[C@H]3O)CC[C@@]2(C)[C@@H]1C/C=C1/C(=O)OC[C@H]1O`, the Potency entry in assay [1], in assay [2], in assay [3], in assay [5] and in assay [6] was “inactive” throughout. For the same compound, the Potency in assay [4] is 6.53 µM (active).
Turning to `Cc1cccc(NC(=O)CN2CCC(c3ccccn3)CC2)c1`, the Potency result in assay [1], in assay [2], in assay [3], in assay [4], in assay [5] and in assay [6] was “inactive” in each case.
Take `CC12CC(c3ccoc3)OC(=O)C1CCC1(C)C2CCC(O)C1(C)O` (stereo not given): the Potency result in assay [1], in assay [2], in assay [3], in assay [5] and in assay [6] was “inactive” each time. The Potency in assay [4] is 16.5 µM (active).
As for `CC(C)(O)C1CC=C(C(=O)OC[C@H]2O[C@@H](Oc3cc(C(=O)O)cc(O)c3O)[C@H](O)[C@@H](O)[C@@H]2O)CC1` (stereo not given in full), the Potency result in assay [1], in assay [2], in assay [3], in assay [5] and in assay [6] was “inactive” in each case. Besides, the Potency in assay [4] was 5.19 µM (active).
As for `CC(C)c1ccc2c(c1)C(O)CC1C(C)(CO)CCCC21C` (stereo not given), the Potency entry in assay [1], in assay [2], in assay [3], in assay [4], in assay [5] and in assay [6] was “inactive” each time.
Consider `CCOC(=O)C1=C(N)Oc2ccc(Cl)cc2C1C(C#N)C(=O)OCC` (stereo not given), for which the Potency result in assay [1], in assay [2], in assay [3], in assay [4], in assay [5] and in assay [6] was “inactive” throughout.
Turning to `C=C(C(=O)O)C1CC(O)C2(C)CCCC(C)(O)C2C1` (stereo not given), the Potency entry in assay [1], in assay [2], in assay [3], in assay [5] and in assay [6] was “inactive” throughout. In assay [4], the Potency was 11.9 µM (active).
`CC1CCC2(C(=O)O)CCC3(C)C(=CCC4C5(C)C[C@@H](O)[C@@H](O)C(C)(CO)C5CCC43C)C2C1(C)O` (stereo not given in full): the Potency result in assay [1], in assay [2], in assay [3], in assay [4], in assay [5] and in assay [6] was “inactive” throughout.
As for `Nc1ncnc2c1c(COc1cccc(Cl)c1)nn2C1CCOCC1`, the Potency entry in assay [1], in assay [2], in assay [3], in assay [4], in assay [5] and in assay [6] was “inactive” throughout.
Take `COc1cc(/C=C/C(=O)O[C@H]2[C@H](O)[C@@H](CO)O[C@@]2(CO)O[C@H]2O[C@H](CO)[C@@H](O)[C@H](O)[C@H]2O)cc(OC)c1O`: the Potency result in assay [1], in assay [2], in assay [3], in assay [4], in assay [5] and in assay [6] was “inactive” in each case.
Turning to `C[C@@H]1C[C@@H](O)[C@@]23CO[C@]2(CO)C[C@@H](O)CC3[C@@]12CC(c1ccoc1)OC2=O` (stereo not given in full), the Potency entry in assay [1], in assay [2], in assay [3], in assay [5] and in assay [6] was “inactive” each time. Also, the Potency in assay [4] was 6.56 µM (active).
With `COc1cccc(C)c1C(=O)O[C@@H]1C[C@H](O[C@H]2[C@H](O)C[C@H](O[C@@H]3CCC[C@H]4[C@H]3C=C[C@@H]3CCCC/C=C/[C@H]5C=C(C(=O)O)[C@@H](C)C[C@@]56OC(=O)C(=C6O)OC(=O)[C@@]34C)O[C@@H]2C)O[C@H](C)[C@H]1O`, the Potency result in assay [1] and in assay [2] was “inactive” throughout. Also, in assay [3], the activity change, negative = inhibition was 4.15% [at 11.6 µM]. Further, the activity change, negative = thiol reactive in assay [4] is 170% [at 11.5 µM]. In assay [5], the activity, negative = inhibition is 4.95% [at 11.6 µM]. For the same compound, the redox activity (% of DA3003) in assay [6] was -8.49% [at 11.5 µM].
As for `CC1(C)OC(=O)C=C[C@@]2(C)C1CC(=O)[C@]1(C)C2CC[C@@]2(C)[C@H](c3ccoc3)OC(=O)[C@H]3O[C@]321` (stereo not given in full), the Potency result in assay [1], in assay [2], in assay [3], in assay [4], in assay [5] and in assay [6] was “inactive” throughout.
As to `Cn1cc(CCn2cnc(-c3cnn(C)c3)c2-c2ccc(C#N)cc2)cn1`, the Potency result in assay [1], in assay [2], in assay [3], in assay [4], in assay [5] and in assay [6] was “inactive” in each case.
`CC(C)(O)[C@@H]1CC[C@]2(CO)[C@@H](O)CC[C@](C)(O)[C@H]2[C@@H]1O[C@@H]1O[C@H](CO)[C@@H](O)[C@H](O)[C@H]1O`: the Potency entry in assay [1], in assay [2], in assay [3], in assay [4], in assay [5] and in assay [6] was “inactive” each time.
Turning to `C/C=C1/[C@H](O[C@@H]2O[C@H](CO)[C@@H](O)[C@H](O)[C@H]2O)OC=C2C(=O)O[C@@H]3C[C@@H](C(C)CO)[C@H](COC(=O)C[C@H]21)[C@H]3C` (stereo not given in full), the Potency result in assay [1], in assay [2], in assay [3], in assay [4], in assay [5] and in assay [6] was “inactive” in each case.
Take `CC(C)C1NC(=O)CNC(=O)C2CCCN2C(=O)C(Cc2c[nH]c3ccccc23)NC(=O)CNC(=O)C(Cc2ccc(O)cc2)NC(=O)CNC1=O` (stereo not given) (cyclo(GVGYGWP); configuration not given here): the Potency entry in assay [1], in assay [2], in assay [3], in assay [4], in assay [5] and in assay [6] was “inactive” in each case.
As to `COC(=O)C1=COC(OC2OC(CO)C(O)C(O)C2O)C2C(COC(=O)/C=C/c3ccc(O)c(O)c3)C(O)C(O)C12` (stereo not given), the Potency result in assay [1], in assay [2], in assay [3], in assay [5] and in assay [6] was “inactive” in each case. The Potency in assay [4] is 2.51 µM (active).
